High-throughput results as filed in PubChem.
FGF22 binding – binders of recombinant human FGF22 by thermal shift; Q9HCT0; SYPRO orange fluorescence; percent of sucrose octasulfate shift, DMSO zero; AID 651658; activity (Tm shift, normalised), % at 9.99 µM; 1.5% of 340,000 active;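 active = mean Tm shift, scaled 0 neutral to 100 positive control, at about 1.3% or above, every replicate too, limit read from the data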
Target sequence (Q9HCT0 whole entry, looked up): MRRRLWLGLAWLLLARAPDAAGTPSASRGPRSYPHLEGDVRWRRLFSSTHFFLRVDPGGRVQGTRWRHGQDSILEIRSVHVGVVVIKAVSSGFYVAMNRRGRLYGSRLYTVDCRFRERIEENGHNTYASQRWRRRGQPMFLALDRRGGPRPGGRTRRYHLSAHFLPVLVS
ERAP1 inh – inhibitors of human ERAP1 aminopeptidase; 0.15% of 340,000 active; inhibition, % at 10.7 µM; Q9NZ08; recombinant ERAP1, Leu-AMC fluorescence, 60 min;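 active = mean replicate inhibition of at least 30%, or all replicates individually reaching that 30% level; inactive = mean below 30% and not every replicate reaching it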;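 note: 0% = neutral control wells and 100% = L-leucinethiol positive control wells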
DENV2 CPE rescue – inhibitors of DENV2 cytopathic effect | DENV2-infected cells, cytopathic effect rescue, plate reader | CPE inhibition, % at 9.99 µM | 1.7% of 350,000 active; in the data active = CPE inhibition above about 20%, passing the limit was not always enough; tested in BHK-21 cells;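 note: 0% = median of neutral control wells and 100% = median of positive control wells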
RAD52 anneal inh – inhibitors of human RAD52 DNA annealing; AID 651710; inhibition, % at 18.7 µM; recombinant RAD52 DNA annealing, FRET fluorescence; 0.46% of 360,000 active; P43351;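 active = every replicate showing at least 50% inhibition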
Target sequence (P43351 whole entry, looked up): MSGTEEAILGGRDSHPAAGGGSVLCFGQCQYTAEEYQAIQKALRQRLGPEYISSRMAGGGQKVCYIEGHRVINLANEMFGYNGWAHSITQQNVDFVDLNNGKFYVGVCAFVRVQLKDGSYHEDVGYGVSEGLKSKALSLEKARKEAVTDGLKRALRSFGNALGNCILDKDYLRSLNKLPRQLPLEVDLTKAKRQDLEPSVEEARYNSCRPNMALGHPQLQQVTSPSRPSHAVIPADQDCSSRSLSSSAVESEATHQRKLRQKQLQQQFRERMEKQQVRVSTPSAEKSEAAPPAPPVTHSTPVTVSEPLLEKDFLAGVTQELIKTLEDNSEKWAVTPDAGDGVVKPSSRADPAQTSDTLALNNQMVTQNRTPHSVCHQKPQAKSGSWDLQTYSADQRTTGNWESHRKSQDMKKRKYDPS
MLL AF4-AF9 inh – blocks AF4 peptide binding to human AF9; P42568; AlphaScreen, biotin-AF4 peptide binding to FLAG-AF9; inhibition, % at 10 µM; 0.47% of 350,000 active;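 active = every replicate reaching a set inhibition limit, whatever the replicate mean, cut at about 25% in these data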;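 note: 0% = plate neutral control median and 100% = total signal loss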
* hit, by the source's call; . = no result shown. In the library only some 4% were active in any assay of this set; here they are far more common.

SMILES	FGF22 binding	ERAP1 inh	DENV2 CPE rescue	RAD52 anneal inh	MLL AF4-AF9 inh
COc1cccc(-c2ccc([C@@H]3[C@H](CO)N(C(=O)C4CC4)C34CN(C(C)=O)C4)cc2)c1	1	0	-2	-14	-1
COc1ccc(NC(=O)Nc2ccc3c(c2)[C@@H]2C[C@@H](CC(=O)NCCc4ccccc4)O[C@H](CO)[C@@H]2O3)cc1	0	1	-2	4	-17
CN(C)C(=O)c1ccc(-c2ccccc2[C@H]2[C@H](C#N)N(C(=O)C3CCCCC3)[C@H]2CO)cc1	0	7	28*	-4	0
O=C([C@H]1[C@H](CO)[C@H]2Cn3c(cccc3=O)[C@H]2N1Cc1ccccc1)N1CCCCC1	0	.	5	-12	-1
Cc1cccc(NC(=O)/C(C#N)=C\c2ccc(C(=O)O)cc2)c1	0	-5	.	0	-5
C[C@H](CO)N1C[C@H](C)[C@H](CN(C)C)Oc2ncc(-c3cccc(F)c3)cc2C1=O	0	1	3	4	0
CCN1CCN(c2cc(C)c3cc(NC(=S)N4CCN(c5ccc(F)cc5)CC4)ccc3n2)CC1	0	-6	4	-7	6
C[C@@H]1CN([C@H](C)CO)S(=O)(=O)c2ccc(-c3cncnc3)cc2O[C@H]1CN(C)C	0	1	34*	4	-4
Cc1ccc(NC(=O)c2ccccc2Cl)cc1-n1cnnn1	44*	-2	7	5	-2
Cc1ccc(S(=O)(=O)/N=C2\C=C(Nc3cccc(C(=O)O)c3)C(=O)c3ccccc32)cc1	0	-31	-1	2	8
O=C(NCC[C@@H]1CC[C@@H](NC(=O)c2cccnc2)[C@@H](CO)O1)Nc1ccc(Cl)cc1	0	-1	1	16	10
CCCS(=O)(=O)N1CCN(S(=O)(=O)c2ccccc2[N+](=O)[O-])CC1	43*	-3	-3	5	-8
CCOc1ccc(Nc2nc(N)nc(CN3CCN(c4ccccc4F)CC3)n2)cc1	44*	-3	.	-11	7
CCC(=O)N1[C@@H](CO)[C@@H](c2ccccc2)C12CN(Cc1ccccc1Cl)C2	0	-1	-12	-10	1
Cc1cccc(C(=O)OCC(=O)N2c3ccccc3CC2C)c1C (centres undefined)	0	0	2	-105	-1
CCS(=O)(=O)NCC[C@@H]1CC[C@@H](NS(=O)(=O)c2ccccc2C)[C@H](CO)O1	0	0	50*	-3	2
O=C(C[C@H]1C/C=C\CC[C@H](Cc2ccc(F)cc2)C(=O)O[C@@H](c2ccccc2)CNC1=O)N[C@@H](CO)Cc1ccccc1	44*	4	.	-8	-2
CC(C)C#Cc1ccc([C@H]2[C@@H](CO)N3C(=O)CN(C(=O)c4ccccn4)C[C@@H]23)cc1	.	2	-11	-3	-3
CN(CC(=O)Nc1ccc(F)c(F)c1F)c1ncnc2sccc12	1	1	31*	-28	-2
COc1ccc2c3c([nH]c2c1)[C@@H](CO)N(C(=O)NC(C)C)CC31CN(C(=O)NC(C)C)C1	0	3	47*	-1	-1
CC(C)CC#Cc1cnc2c(c1)C(=O)N([C@@H](C)CO)C[C@H](C)[C@@H](CN(C)C(=O)c1cnccn1)O2	1	-1	-8	-9	-4
COc1ccccc1NC(=O)/C=C/c1ccc2c(c1)OCO2	0	-2	4	-4	1
C[C@H]1CN([C@@H](C)CO)C(=O)c2cc(/C=C/c3ccccc3)cnc2O[C@@H]1CN(C)C(=O)C1CCCCC1	0	-1	11	-9	14
CC(C)CC#Cc1ccc2c(c1)O[C@H](CN(C)C(=O)C1CCCCC1)[C@@H](C)CN([C@@H](C)CO)S2(=O)=O	-1	-2	-4	22	4
COCCNC(=O)C(c1ccc(C)o1)N(CCOC)C(=O)Cn1nnc2ccccc21 (centres undefined)	44*	-1	2	-15	-2
SMILES	FGF22 binding	ERAP1 inh	DENV2 CPE rescue	RAD52 anneal inh	MLL AF4-AF9 inh
C[C@H](CO)N1C[C@H](C)[C@H](CN(C)Cc2ccncc2)Oc2ccc(NC(=O)Cc3ccccc3)cc2CC1=O	0	-1	0	0	-3
COc1ccc(S(=O)(=O)N(C)C[C@H]2OCCCC[C@@H](C)Oc3ccc(NC(=O)Nc4cccc5ccccc45)cc3C(=O)N([C@@H](C)CO)C[C@H]2C)cc1	1.5*	-5	-8	-52	-11
COCC(=O)Nc1ccc2c(c1)OC[C@H](C)N(Cc1ccncc1)C[C@H](C)[C@@H](OC)CN(C)C2=O	0	2	1	1	1
COCCN(C(=O)C1CCN(C(=O)c2ccccc2C)CC1)c1c(N)n(CC(C)C)c(=O)[nH]c1=O	0	91*	-12	-1	0
O=Nc1ccc(Cl)cn1	0	6	31*	-26	-1
C[C@H](CO)N1C[C@H](C)[C@@H](CN(C)Cc2ccc3c(c2)OCO3)Oc2ccc(NC(=O)CCCCCC(=O)Nc3ccccc3N)cc2C1=O	0	-2	28*	-34	-8
CN(C)C(=O)c1ccc(NC(=O)c2ccc(-c3ccc(Cl)cc3)o2)cc1	1.8*	-7	-1	-7	-3
CCOc1ccc2c(c1)C(NC(C)=O)C(=O)N2CCN1CCOCC1 (centres undefined)	0	19	-6	22	25*
CC(=O)N1CCCN(Cc2nc(C3(c4ccc(C)cc4)CCCC3)no2)CC1	0	-5	11	-9	-10
C[C@H]1CN([C@@H](C)CO)C(=O)Cc2cc(NC(=O)c3ccncc3)ccc2O[C@H]1CN(C)Cc1ccc(C(=O)Nc2ccccc2N)cc1	0	-1	58*	-5	-9
Cc1ccc(S(=O)(=O)Nc2ccc3c(c2)C(=O)N([C@@H](C)CO)C[C@@H](C)[C@@H](CN(C)S(=O)(=O)c2cn(C)cn2)OCCCC[C@H](C)O3)cc1	0	-1	26*	-35	1
C[C@H]1CN([C@@H](C)CO)C(=O)c2cc(-c3ccncc3)cnc2O[C@H]1CN(C)C(=O)NC1CCCC1	0	0	-3	-3	-5
CN1C(=O)c2ccccc2CC12c1ccccc1C(=O)N2C (centres undefined)	43*	1	8	-7	0
C[C@@H]1CN([C@H](C)CO)C(=O)c2cccc(NC(=O)CCCCCC(=O)Nc3ccccc3N)c2O[C@@H]1CN(C)C(=O)Nc1ccc(C(F)(F)F)cc1	0	0	-2	-28	0
